Source: PubChem BioAssay
PAFAH1B3 inh – inhibitors of human PAFAH1B3; Q15102; inhibition, % at 3.39 µM; 0.28% of 340,000 active; recombinant PAFAH1B3, FP-rhodamine probe, fluorescence polarization;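 active means inhibition above the screen-wide average of all tested compounds plus 3 SD, cut at about 25% in these data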;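 further: 0% = enzyme with DMSO only and 100% = wells lacking PAFAH1B3 protein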
M18AAP inhibitor – PfM18AAP enzyme inhibition | inhibition, % at 7.35 µM | 1.2% of 290,000 active | recombinant PfM18AAP, H-Glu-NHMec fluorogenic cleavage;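 active means inhibition above the campaign mean inhibition over all tested compounds plus 3 SD, cut at about 28% in these data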;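 further: 0% = plate median of test compound wells and 100% = 2 mM ZnCl2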
Pemphigus Ab inh – inhibitors of pemphigus antibody binding to human desmoglein-3 | P32926 | DSG3-coupled beads, scFv-anti-DSG3-GFP binding, flow cytometry; stronger effect = lower value | binding (percent of control), % at 10 µM | 0.48% of 310,000 active | AID 588358;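 active means binding more than 3 SD below its plate's average and above zero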;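 further: hits lower antibody fragment binding to DSG3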
PAFAH1B2 inh – inhibitors of human PAFAH1B2; P68402; recombinant PAFAH1B2, FP-rhodamine activity probe, fluorescence polarization; inhibition, % at 3.39 µM; 1.2% of 340,000 active; AID 492953;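 active means inhibition above the mean of all tested compounds plus 3 SD, cut at about 24% in these data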;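 further: 0% = enzyme with DMSO and 100% = wells lacking PAFAH1B2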
PAFAH2 FP inh – PAFAH2 (human) inhibition; recombinant PAFAH2, FP-rhodamine activity probe, fluorescence polarization; inhibition, % at 3.39 µM; 0.99% of 340,000 active; AID 492956;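 active means inhibition above the mean over all tested compounds plus 3 SD, cut at about 30% in these data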;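 further: inhibitors block probe labeling of enzyme so polarization drops; 0% = enzyme with DMSO and 100% = wells lacking PAFAH2 protein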
pPAFAH inh – pPAFAH (human) enzyme inhibition. recombinant pPAFAH, FP-rhodamine probe fluorescence polarization. AID 463082. 1.5% of 330,000 active. inhibition, % at 3.39 µM. Q13093;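 active means inhibition above the mean inhibition across the screen plus 3 SD, cut at about 25% in these data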;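 further: inhibitors block binding of the rhodamine activity-based probe so polarization drops; 0% = enzyme with DMSO and 100% = wells lacking pPAFAH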
* = called active by the depositor; nt = not tested or not shown. An excerpt weighted towards active compounds, which were near 3.8% of everything screened.

SMILES | PAFAH1B3 inh | M18AAP inhibitor | Pemphigus Ab inh | PAFAH1B2 inh | PAFAH2 FP inh | pPAFAH inh
Cn1ccnc1Sc1nc2ccccc2nc1NS(=O)(=O)c1ccccc1 | 7 | 29* | 104 | 1 | -1 | 1
COC(=O)CCC/C=C1/SCC(NC(=O)c2ccccc2)C1=O (centres undefined) | -5 | -14 | 117 | 1 | -8 | 26*
COc1ccc(-c2csc(N)n2)cc1F | 8 | -2 | 100 | 1 | 9 | -3
O=CC(O)C1OC(=O)C(O)C1O (centres undefined) | 3 | nt | 86* | -1 | 2 | nt
Cc1cccc(C)c1NC(=O)CSCC(=O)O | -3 | -4 | 101 | -1 | 6 | 1
CCCCn1c(N)c(N(CCOC)C(=O)COC(=O)CCOc2ccccc2)c(=O)[nH]c1=O | 1 | nt | 108 | 2 | 8 | 4
O=C1CCC(=O)N1c1ccc(S(=O)(=O)Nc2ccc(Br)cc2)cc1 | -4 | 5 | 82 | 6 | -10 | 33*
CN(CCc1ccccc1)C(=O)c1ccc(NC(=O)Cc2ccc(NC(=O)C3CCCN(C(=O)CCc4ccccc4)C3)cc2)cc1 (centres undefined) | -10 | nt | 104 | -2 | -8 | nt
CC1CCN(S(=O)(=O)c2cccc(C(=O)NCc3ccco3)c2)CC1 | 3 | -7 | 90 | 25* | 6 | 3
O=C(Nc1cccc(S(=O)(=O)Nc2ccccc2F)c1)c1ccc2ccccc2n1 | -2 | 30* | 94 | 2 | 5 | 1
Cc1ccc(C(=O)N/C(=C/c2ccc(Cl)cc2)C(=O)NCC2CCCO2)cc1 (centres undefined) | 2 | -6 | 101 | 0 | -7 | 4
O=C1OC[C@@H]2CCCN2C(=O)[C@@H](CC(=O)N(CCO)Cc2ccccc2)C/C=C\C[C@H]1Cc1ccc(F)cc1 | 5 | nt | nt | 34* | 12 | 9
CC(=O)N1c2ccc(S(=O)(=O)NCCc3ccc(Cl)cc3)cc2CC1C (centres undefined) | -3 | -3 | 102 | 16 | -2 | 30*
CC1(C)NC(=O)N(CCC(=O)Nc2ccc(C(C)(C)C)cc2)C1=O | nt | nt | 100 | nt | nt | nt
O=C(Cn1nnc(-c2ccc(N3CCOCC3)cc2)n1)OC1CCCCC1 | 10 | -6 | 60* | 0 | -3 | -1
Cc1ccc(Sc2ccc(/C=C3/C(=O)NN(c4ccccc4)C3=O)o2)cc1 | 6 | 2 | 95 | 36* | 23 | 19
C#CCOCCOCCOCCNc1nc(N2CCN(C(=O)CCCCCCCCCCNC(=O)Cn3cc(C[C@@H](C)O)nn3)CC2)nc(N2CCN(C(=O)CCCCCCCCCCNC(=O)[C@H](CCCCN)n3cc(CCCC(=O)O)nn3)CC2)n1 | -12 | nt | 122 | -3 | -4 | 25*
O=C(NC1CCCCC1)c1ccc2c(c1)OCO2 | 14 | 1 | nt | 4 | -3 | 4
N=C1SC(CC(=O)Nc2ccc([N+](=O)[O-])cc2)C(=O)N1c1ccccc1 (centres undefined) | nt | 29* | 98 | nt | nt | -3
CC(C)N1CC=C2C(C#N)=C(N)C(C#N)(C#N)C(c3ccccc3)C2C1 (centres undefined) | 2 | 10 | nt | 7 | 0 | 8
CN(C1=NS(=O)(=O)N=C(N(C)c2ccccc2)O1)c1ccccc1 | nt | nt | 110 | nt | nt | nt
O=C(CNc1ccccc1N1CCCC1=O)Nc1cc(C(F)(F)F)ccc1-n1cncn1 | 7 | nt | 98 | -4 | 8 | nt
Cc1nc2c(-c3ccc(F)cc3)cnn2c2c1CCC2 | -8 | 7 | 90 | 0 | 3 | 5
CCOC(=O)C1=C(C)N=c2s/c(=C\c3ccc(C(=O)O)cc3)c(=O)n2C1c1ccc(OC)cc1OC (centres undefined) | 6 | -10 | 105 | 3 | 4 | 1
CSC(=Nc1ccc(Cl)cc1)N[n+]1ccccc1 | 5 | -9 | 110 | 0 | -3 | 2
SMILES | PAFAH1B3 inh | M18AAP inhibitor | Pemphigus Ab inh | PAFAH1B2 inh | PAFAH2 FP inh | pPAFAH inh
O=C(Nc1ccc2cn[nH]c2c1)c1c(Cl)cccc1Cl | 1 | -1 | 97 | 5 | -6 | 4
O=C(CSc1nc2ccccc2s1)Nc1ccc(N2CCOCC2)c(Cl)c1 | 3 | -1 | 102 | 2 | 4 | 7
C=C(Br)CN1[C@@H](Cc2ccccc2)[C@H](O)[C@@]23C=C[C@@H](C[C@@H]2S1(=O)=O)O3 | 8 | nt | 86* | 19 | 3 | 4
Cc1ccc2nc3c(cc2c1)c(NS(=O)(=O)c1ccccc1)nn3CC(C)C | 5 | -7 | 83* | 3 | -5 | 1
CC1(COS(N)(=O)=O)CCCCC1 | 12 | -5 | 99 | 35* | 11 | 2
O=C(COC(=O)CC1CC2CCC1C2)NCc1ccc(Cl)cc1 (centres undefined) | 6 | nt | 92 | 22 | 25 | 19
Cn1nc(Cc2n[nH]c(=S)n2C)c2ccccc2c1=O | -2 | 4 | 111 | 3 | 3 | 2
COc1cc(/C=N/N2CCN(c3ccc(Cl)cc3)CC2)cc(OC)c1OC(C)=O | 9 | 20 | 98 | 25* | -2 | 0
CCOc1ccc(S(=O)(=O)N2CCC(C(=O)NCc3ccncc3)CC2)cc1 | 1 | -12 | 100 | 0 | 1 | -1
COC(=O)c1ccc(N2NC(=O)/C(=C/c3cc(OC)c(O)c(OC)c3)C2=O)cc1 | 4 | 31* | 101 | 7 | 5 | 18
COc1cccc(CNC(=O)c2cc(=O)[nH]c3ccc(S(=O)(=O)N4CCOCC4)cc23)c1 | 6 | nt | nt | 0 | 3 | 1
Cc1cc(C(=O)NNC(=O)CCCOc2ccccc2)c(C)o1 | 4 | nt | 104 | 7 | 3 | -3
COc1ccc(NC(=O)c2ccc3c(c2)C(=O)N(Cc2cccnc2)C3=O)cc1 | 0 | -1 | 70* | -4 | 9 | 0
Fc1ccc(-[n+]2nc(Nc3ccccc3)sc2-c2c3ccccc3cc3ccccc23)cc1 | 12 | 2 | 109 | -4 | 5 | 26*
CC(C)(C)c1nc2scc(-c3cccs3)c2c(=O)o1 | 1 | -11 | 108 | 4 | 1 | 0
CC1=NN(C(N)=S)C(=O)C1N=Nc1ccc(O)cc1 (centres undefined) | 1 | 29* | 105 | 3 | 5 | nt
CC1=C(C(=O)N(C)C)CC(CC(=O)NCCc2ccccn2)C(=O)N1CCCN1CCCC1=O (centres undefined) | nt | nt | 114 | nt | nt | nt
O=C(COC(=O)Cc1ccc(Cl)cc1)NC1CCCC1 | 1 | nt | 101 | 9 | 12 | 26*
C=CCNC(=O)COC(=O)C1CCN(S(=O)(=O)c2ccc3c(c2)OCCO3)CC1 | 15 | 0 | 108 | 2 | -1 | 20
CC(C)(c1ccc(O)cc1)c1ccc(O)c(C(=O)O)c1 | nt | nt | 101 | nt | nt | nt
Clc1ccc2c(c1)c1cc(Cl)ccc1n2CN1CCOCC1 | 6 | -3 | 97 | -1 | -5 | 27*
O=C(COc1ccccc1)N1CCN(S(=O)(=O)c2ccc(Cl)cc2)CC1 | -3 | -4 | 100 | 31* | 1 | 5
C/C(=N\Nc1c(Cl)c(Cl)nc(C(=O)O)c1Cl)c1ccc(O)cc1 | -8 | 31* | 102 | 7 | 7 | 5
CCn1c(SCC(=O)NC2CCCC2)nc2c(c1=O)SCC2 | nt | nt | 98 | nt | nt | nt
O=C(O)c1ccccc1C=NNc1ccc([N+](=O)[O-])cn1 | 6 | nt | nt | 1 | 9 | nt
O=C(CCNS(=O)(=O)c1ccccc1)OCC(=O)c1ccc(Br)cc1 | -1 | nt | 100 | 11 | 3 | 21
